# Source: PubChem BioAssay (NCATS)
# Records with an inconclusive call do not appear. Calls of active or inactive are those of the source. Calls follow the shape of the dose curve; as a rule, active = well fitted inhibition curve with a large enough effect; inconclusive = small, poorly fitted or top-dose-only effect; inactive = flat fitted curve, though single readings scatter.
# Test system: UISO
# Assay: qHTS assay to identify novel small-molecules to repurpose for Merkel cell carcinoma treatment (AID 1296009); also: nearly all actives have a fitted effect of over 60% in size
# Details: MCC and control cell lines, CellTiter-Glo viability, 72 h; series mostly up to 46 µM
# Outline: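 qHTS format: cells treated with library compounds in DMSO across 8 (NPC) or 11 (MIPE) concentrations. Readout after 72 hr at 37 degree celsius was CellTiter-Glo luminescence.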
# Potency is read from the fitted curve at half-maximal effect.
row,Structure (SMILES),Potency
1,Cc1cc(N)c2cc(NC(=O)Nc3ccc4nc(C)cc(N)c4c3)ccc2n1,inactive
2,CCCCCCC[N+](CC)(CC)CCCCc1ccc(Cl)cc1,4.73 µM (active)
3,C[n+]1c2cc(N)ccc2cc2ccc(N)cc21 (tested in a mixture with another compound),2.99 µM (active)
4,COc1ccc(OC)c(C(O)CNC(=O)CN)c1 (stereo not drawn),inactive
5,Cc1c(C(C)C)c(=O)n(-c2ccccc2)n1C,inactive
6,O=C(Nc1ccc(Oc2ccc(Cl)cc2)c(Cl)c1)c1cc(I)cc(I)c1O,inactive
7,CN(C)C(=S)SC(=S)N(C)C,1.19 µM (active)
8,CCOc1ccc2nc3cc(N)ccc3c(N)c2c1,8.41 µM (active)
9,CCC(C(=O)OCCN(CC)CC)c1ccccc1 (stereo not drawn),inactive
10,CCCN1CCCC[C@H]1C(=O)Nc1c(C)cccc1C,inactive
11,CN1CCCC(CC2c3ccccc3Sc3ccccc32)C1 (stereo not drawn),23.7 µM (active)
12,O=c1c(-c2ccccc2)c1-c1ccccc1,26.6 µM (active)
13,CC(C)(C)CC(C)(C)c1ccc(OCCOCC[N+](C)(C)Cc2ccccc2)cc1,8.41 µM (active)
14,CO/N=C1\CN(c2nc3c(cc2F)c(=O)c(C(=O)O)cn3C2CC2)CC1CN (stereo not drawn),inactive
15,C/C=C(/C(=C/C)c1ccc(O)cc1)c1ccc(O)cc1,inactive
16,CCCSS/C(CCO)=C(\C)N(C=O)Cc1cnc(C)nc1N,29.9 µM (active)
17,CCCCCCCCCCCCCCCC[N+](C)(C)CC,0.668 µM (active)
18,CCCCCCCCCCCCCCCC[N+](C)(C)CCN(Cc1ccc(OC)cc1)c1ncccn1,10.6 µM (active)
19,Cc1ccc(O)c2ncccc12,11.9 µM (active)
20,Cc1c(C)n(CCN(C)C)c2ccc(C(=O)OCCN(C)C)cc12,inactive
21,Oc1c(I)cc(Cl)c2cccnc12,16.8 µM (active)
22,CC1=C(C(=O)O)N2C(=O)[C@@H](NC(=O)[C@H](N)c3ccc(O)cc3)[C@H]2SC1,inactive
23,Cc1ccccc1C(=O)Nc1ccc(C(=O)N2CCCC(N(C)C)c3ccccc32)cc1 (stereo not drawn),inactive
24,CCCCC(CC)CN=C(N)NC(N)=NCCCCCCN=C(N)NC(N)=NCC(CC)CCCC (stereo not drawn),1.88 µM (active)
25,O=C1OC(c2ccc(O)cc2)(c2ccc(O)cc2)c2ccccc21,inactive
26,COc1cc(C=C2CCC/C(=C\c3ccc(O)c(OC)c3)C2=O)ccc1O,21.1 µM (active)
27,NC(=NCCCCCCN=C(N)/N=C(\N)Nc1ccc(Cl)cc1)/N=C(\N)Nc1ccc(Cl)cc1,9.44 µM (active)
28,COc1cccc2c1C(=O)c1c(O)c3c(c(O)c1C2=O)C[C@@](O)(C(C)=O)C[C@@H]3O[C@H]1C[C@H](N)[C@H](O)[C@H](C)O1,0.211 µM (active)
